Hit rate of the full screen: of about 87,000 compounds, about 540 (0.62%) were called active. The rule behind the calls is not given here. The list comes from a sample in which actives are over-represented; it also holds similar structures and randomly drawn compounds. Where a call stands in place of a potency, no number is given. Potency and affinity values are given separately.

The nature of this test: MT1-MMP gene expression reporter suppression – cell-based, luciferase reporter, luminescence (AID 618).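 Note: actives suppress MT1-MMP promoter-driven transcription so potencies describe inhibitors.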 The settings on record: MT1-MMP promoter luciferase reporter cells.
As for `COc1ccc(-c2nn(-c3ccccc3)cc2C(=O)N2CCOCC2)cc1`, the call was inactive.
As for `O=C(Cn1cc2c(n1)CCCCC2)NC1CCCCCC1`, the entry is “inactive”; as for `CCOC(=O)c1c(C)sc2c1N(C(=O)CCl)c1cc(Cl)ccc1S2`, “active”; as for `CC(=O)c1c(C)nn(C(=O)N2CCOCC2)c1C`, “inactive”.
Next, `Cc1ccc(Cn2c(Sc3nnc(C)s3)nc3c2c(=O)[nH]c(=O)n3C)cc1`: “inactive”; `Cc1cc(C)n(-c2ccc(C(=O)OCc3nnc(-c4ccccc4)o3)cc2)n1`: “inactive”.
As for `Cc1ccc2cc(CCNC(=O)C(C)C)c(=O)[nH]c2c1`, the result was inactive.
On to `Cc1ccc(C(=O)/C=C/Nc2ccccc2C(N)=O)cc1`, for which the call was inactive.
`CCOc1ccccc1C1CC(=O)NC2=C1C(=O)CCC2` (stereo not drawn): the call was inactive.
In the case of `COCCn1c(=O)c2c3c(sc2n(CC(N)=O)c1=O)CCCC3`, the call was inactive.
Next, `Clc1ccc(-n2ncc3c(N4CCCC4)ncnc32)cc1`: “inactive”; `O=C(Nc1ccc(N2CCOCC2)c(Cl)c1)c1ccco1`: “inactive”.
On to `COCCn1c(C)cc(C2=NNC(=Nc3ccc(OC)cc3)SC2)c1C`, for which the compound was called inactive.
In the case of `CCn1c(=NC(=O)CN2C(=O)CCC2=O)sc2c(C)cc(C)cc21`, the compound was classed as inactive.
Regarding `CCOC(=O)N1CCN(C(=O)c2ccc(CS(=O)(=O)c3ccc(OC)cc3)o2)CC1`, the result was inactive.
Consider `Cc1ccc(Nc2cc(C)nn2-c2nc(C)cc(C)n2)cc1`, for which the outcome was inactive.
`Cc1ccc2c(c1)C(N1CCCC1=O)CC(c1ccco1)N2` (stereo not drawn): the compound was classed as active.
For `CCOC(=O)c1ccc(S(=O)(=O)N2CCN(CC3CC=CCC3)CC2)cc1` (stereo not drawn), the outcome was inactive.
Regarding `Cc1cc(/C=c2/sc3nc4ccccc4n3c2=O)c(C)n1-c1ccccn1`, the result was active.
For `Nc1ccc(-c2nc3c(Cl)c(N)ccc3[nH]2)cc1`, the compound was classed as inactive.
Regarding `O=c1ccc2ccc(OCc3nnc(-c4ccccc4Br)o3)cc2o1`, the result was inactive.
As to `O=C(/C=C/Nc1ccc(F)cc1)c1ccco1`, the result was inactive.
In the case of `Brc1ccc2nc(CSc3ncn[nH]3)cn2c1`, the compound was classed as inactive.
Turning to `O=S(=O)(Nc1cccc2ncccc12)c1cccs1`, the compound was classed as active.
On to `c1ccc2nc3c(nc2c1)sc1nc2ccccc2n13`, for which the compound was classed as inactive.
For `COC(=O)C1=C(C)NC(C)=C(C(=O)OC)C1c1ccc2ccccc2n1`, the compound was called inactive.
Consider `CC1=CC(C)(C)N2C(=O)C3(C(C#N)=C(N)Oc4cc(C)oc(=O)c43)c3cc(C)cc1c32` (stereo not drawn), for which the compound was classed as inactive.
On to `c1ccc(-c2nnc(-c3ccccc3)o2)cc1`, for which the result was inactive.
As for `COc1ccc(CNc2nc3ccccc3n2CCN2CCOCC2)cc1`, the entry is “inactive”; as for `O=S(=O)(NCCSc1nc2ccccc2o1)c1ccccc1`, “inactive”; as for `Cn1c(C(=O)NCCN2CCCCCC2)cc2c(=O)n(C)c3ccccc3c21`, “inactive”.
On to `O=C(CN1CCN(c2ccccc2)CC1)Nc1ccccc1C(F)(F)F`, for which the outcome was inactive.
Consider `CC(=O)Nc1c2c(nn1-c1ccc(C)cc1C)CSC2`, for which the outcome was inactive.
For `COc1cccc(-c2nc(-c3ccccc3)no2)c1`, the compound was called inactive.
For the compound `N#Cc1cc(N)c(Nc2ccccc2)cc1C#N`, the compound was called inactive.
For the compound `Cc1ccc(O)c(N=CC2=C(O)c3ccccc3C2=O)c1`, the compound was called inactive.
Regarding `CN=c1scc(C)n1/N=C/c1ccc(O)c(O)c1O`, the compound was classed as inactive.
Take `CC(C)(C)n1nnnc1CN(Cc1ccco1)Cc1cc2cc3c(cc2[nH]c1=O)OCO3`: the outcome was inactive.
Next, `O=C(Nc1ccc2c(c1)OCCO2)c1cccnc1`: “inactive”; `O=c1c(Cl)c(NCCCO)cnn1-c1nc2ccccc2[nH]1`: “inactive”; `Cc1cccc(NCc2ccccc2O)n1`: “inactive”.
As for `CCCn1nnc(NC(=O)c2cccc(Cl)c2)n1`, the compound was called inactive.
On to `Cc1onc(-c2c(F)cccc2Cl)c1C(=O)OCn1nnc2ccccc2c1=O`, for which the outcome was inactive.
Take `c1ccc(-c2nnc(-c3ccccn3)nn2)nc1`: the compound was classed as inactive.
On to `COc1ccc(S(=O)(=O)n2nc(-c3cc(OC)c(OC)c(OC)c3)cc2N)cc1OC`, for which the compound was called inactive.
As to `CCOC(=O)c1cc(C(=O)OCC)cc(-n2cc(O)c(C(=O)OCC)n2)c1`, the result was inactive.
On to `Cc1ccc(S(=O)(=O)N2CC3(C)CN(S(=O)(=O)c4ccc(C)cc4)CC(C)(C2)C3)cc1`, for which the compound was classed as inactive.
`COCCn1c(C)cc(C2=NNC(=Nc3ccc(Cl)cc3Cl)SC2)c1C`: the call was inactive.
As for `COc1ccc(N=C2NN=C(c3ccc4c(c3)OCCO4)CS2)cc1`, the entry is “inactive”; as for `CN1/C(=C/C2CC(=O)N(c3cccc4ccccc34)C2=O)C(C)(C)c2ccccc21` (stereo not drawn), “inactive”.
Consider `Cc1nc(Cl)sc1C(=O)O`, for which the compound was classed as inactive.
For `CC(=O)Nc1sc2c(c1C(N)=O)CCC2`, the result was inactive.
Regarding `OCCN1CCN(Cc2cc(Cl)c3cccnc3c2O)CC1`, the call was inactive.
For the compound `COCCN(CC(=O)NCc1ccccc1)C(=O)CCC(=O)Nc1nccs1`, the outcome was inactive.
As for `O=C(Nc1nc2ccccc2[nH]1)c1ccc(F)cc1`, the entry is “active”.
As for `CNCc1ccc(OCc2ccccc2)c(OC)c1`, the call was inactive.
For `Nc1cccc2cnccc12`, the compound was classed as inactive.
`COc1ccc(CN2CC(C(=O)NCc3ccc4c(c3)OCO4)CC2=O)cc1` (stereo not drawn): the outcome was inactive.
On to `Cc1cccc(-n2ncc3c(NC(C)C)ncnc32)c1`, for which the call was inactive.
Next, `c1c2c(cc3sc(N4CCOCC4)nc13)OCO2`: “inactive”; `CCOc1ccccc1NC(=O)C1C2C=CC(C2)C1C(=O)O` (stereo not drawn): “inactive”; `COC(=O)CNC(=O)[C@@]1(C)C=C[C@@H](Cc2ccccc2)N1C(C)=O`: “inactive”.
As to `Cc1nc2cc(NC(=O)N3c4ccccc4CC3C)ccc2n1C` (stereo not drawn), the compound was classed as active.
For the compound `O=C(CCC(=O)c1ccc(F)cc1)Nc1cccnc1`, the call was inactive.
Take `Cc1cccc(NC(=S)NNC(=O)CCn2nc(C)c([N+](=O)[O-])c2C)c1`: the call was inactive.
Turning to `O=C1CCCC2=C1C(Cc1ccccc1)C1=C(CCCC1=O)O2`, the result was inactive.
As for `COc1ccc2cc(C#N)c(SCC(=O)N3CCCC3)nc2c1`, the entry is “inactive”; as for `O=C(O)c1n[nH]c2c1CCCCC2`, “inactive”; as for `COc1ccccc1N1CCN(c2nc(C)nc3c2oc2ccccc23)CC1`, “active”.
On to `CSc1ccccc1NC(=O)c1ccccc1N(C)S(C)(=O)=O`, for which the outcome was inactive.
Next, `COc1ccc(NC(=O)/C(Cl)=C(/Cl)S(=O)Cc2ccccc2)cn1` (stereo not drawn): “active”; `C=CCn1c(C)cc(C(=O)CSc2nc3ccccc3c(=O)[nH]2)c1C`: “inactive”.
With `CCOCCOC(=O)CCSc1n[nH]c(=O)[nH]c1=O`, the compound was called inactive.
On to `CCOc1cc(OCC)cc(C(=O)O)c1`, for which the outcome was inactive.
For `CCOC(=O)c1cc(C)n(CCc2ccccc2)c1C`, the outcome was inactive.
`Cc1ccc(-c2noc(-c3cccs3)n2)cc1`: the outcome was inactive.
Take `CCN(C(=O)CN1CCN(c2ccccc2OC)CC1)c1c(N)n(Cc2ccccc2)c(=O)[nH]c1=O`: the call was inactive.
As for `c1ccc(Cn2nnc3c(N4CCOCC4)ncnc32)cc1`, the result was inactive.

The record behind these values is PubChem BioAssay AID618 (Sanford-Burnham Center for Chemical Genomics, 2007).
